Measured values taken from PubChem BioAssay.
Active and inactive are the calls of the source. Unless noted, no rule for the calls is given here.

Legend:
[1] = test system: XIP peptide (Xip251-270) binding; assay: XIP fragment 251-270 binding compounds – biochemical, small-molecule microarray, fluorescence 635/667 nm, 0.1 µg/mL protein, primary screen (AID 1182); conditions: fluorescent protein binding, 635 nm, higher = more signal, called active from +8 up or from −8 down
XIP peptide (Xip251-270) = assay: compounds binding XIP fragment 251-270 – biochemical, small-molecule microarray, fluorescence 635/667 nm, 0.5 µg/mL protein, primary screen (AID 1183); conditions: fluorescence 635 nm, higher = more signal
[2] = blood-stage malaria parasite viability loss – strain 3D7, DAPI fluorescence, 100 nL, primary screen (AID 1184);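 also: parasites grown inside human red blood cells in medium with human serum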; conditions: P. falciparum 3D7 growth, 3 d, higher = more signal
[3] = target: Homeobox protein Hox-A13 (Mus musculus) (UniProt Q62424); assay: disruptors of Hoxa13 oligonucleotide interaction – biochemical, fluorescence polarization, labeled oligonucleotide, primary screen (AID 1185); conditions: Hoxa13:DNA binding, 15 min, higher = more signal, called active from +8 up or from −8 down
Chain of Homeobox protein Hox-A13 (Mus musculus) (Q62424 whole entry, looked up): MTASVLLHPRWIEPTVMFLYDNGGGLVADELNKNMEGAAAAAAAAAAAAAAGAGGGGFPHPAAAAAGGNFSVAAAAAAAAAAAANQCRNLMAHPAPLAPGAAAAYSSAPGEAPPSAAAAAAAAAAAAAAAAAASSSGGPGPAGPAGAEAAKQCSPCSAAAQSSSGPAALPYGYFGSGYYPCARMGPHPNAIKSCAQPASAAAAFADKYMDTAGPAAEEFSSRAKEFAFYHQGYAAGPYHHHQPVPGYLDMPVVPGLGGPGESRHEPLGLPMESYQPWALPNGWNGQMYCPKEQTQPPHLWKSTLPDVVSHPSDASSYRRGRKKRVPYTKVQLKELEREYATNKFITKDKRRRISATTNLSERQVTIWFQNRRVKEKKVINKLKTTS

[4] = blockers of DNA damage checkpoint Chk1 activation – imaging, HeLa, hydroxyurea, phospho-Chk1 antibody, percent positive cells, primary screen (AID 1186); conditions: hydroxyurea-induced phospho-Chk1 immunofluorescence imaging, higher = more signal
[5] = blockers of DNA damage checkpoint Chk1 activation – imaging, HeLa, hydroxyurea, phospho-Chk1 nuclear intensity, primary screen (AID 1187); conditions: hydroxyurea-induced phospho-Chk1 immunofluorescence imaging, higher = more signal

Compound	composite z-score [1]	composite z-score (XIP peptide (Xip251-270))	z-score [2]	z-score [3]	z-score [4]	z-score [5]
COC(=O)[C@@]1(Cc2ccc(F)cc2)[C@@H]2C(=CC(=O)[C@H]2CC(=O)C(=O)N2CCCC2)CN1C(=O)c1ccccc1	0.47 (inactive)	0.839	-1.72	-4.84 (inactive)	0.261 (inactive)	0.278 (inactive)
COC(=O)C(CC#Cc1ccc2c(c1)[C@]1(C(=O)N2)[C@H](c2ccccc2OCCO)N2[C@H](c3ccccc3)[C@H](c3ccccc3)OC(=O)[C@H]2[C@@H]1C(=O)N1CCN(c2ncccn2)CC1)C(=O)OC	-0.0996 (inactive)	0.539	-2.27	-1.41 (inactive)	0.0162 (inactive)	-0.581 (inactive)
C=CC[C@]1(C(=O)NCCN2CCOCC2)N=C(c2ccc(OCCCO)cc2)O[C@H]1c1ccccc1	0.212 (inactive)	0.492	-0.188	-6.22 (inactive)	-0.116 (inactive)	0.106 (inactive)
C[C@]1(C(=O)O)c2ccccc2C(=O)N(Cc2cc(C(F)(F)F)cc(C(F)(F)F)c2)[C@H]1c1ccc(CO)cc1	0.17 (inactive)	0.816	1.06	-2.61 (inactive)	0.19 (inactive)	0.362 (inactive)
O=C1O[C@H](c2ccccc2)[C@H](c2ccccc2)N2[C@H]1[C@@H](C(=O)Nc1nc3ccccc3s1)[C@]1(C(=O)Nc3ccccc31)[C@H]2c1ccccc1OCCO	1.18 (inactive)	0.758	-1.08	2 (inactive)	0.153 (inactive)	0.65 (inactive)
CCOC(=O)C=C1C[C@@H](c2cccc([N+](=O)[O-])c2)O[C@@H](c2cccc([N+](=O)[O-])c2)O1	0.232 (inactive)	0.673	-2.18	0.392 (inactive)	-0.447 (inactive)	-0.443 (inactive)
O=C1c2ccccc2[C@](Cc2ccccc2I)(C(=O)NCCN2CCOCC2)[C@H](c2ccc(CO)cc2)N1Cc1ccccc1C(F)(F)F	0.0302 (inactive)	0.627	-1.29	-4.81 (inactive)	-0.0107 (inactive)	-0.105 (inactive)
COc1cccc(C)c1NC(=O)O[C@H]1[C@H](OC(=O)Nc2ccccc2)[C@@H](OC(=O)Nc2ccccc2)[C@@H](OC)O[C@@H]1CO	1.3 (inactive)	0.912	-2.57	-4.95 (inactive)	-0.515 (inactive)	-0.515 (inactive)
C=C(CCCC)C(=O)CC[C@@H](OC(C)=O)c1ccc(OCCO)cc1	0.386 (inactive)	0.607	-2.07	-5.09 (inactive)	-0.266 (inactive)	-0.266 (inactive)
CN(C)CCCC[C@@H]1NC(=O)[C@H]2C[C@@H](C(=O)NCCCCCCNC(=O)CS)[C@@H](c3cccc(OCCO)c3)N2C1=O	0.305 (inactive)	0.603	0.162	-1.91 (inactive)	0.542 (inactive)	0.68 (inactive)
CC(C)c1ccc(NN2C(C(O)C(C)c3ccccc3)C=CC3C(=O)N(c4ccccc4)C(=O)C32)cc1 (configuration not stated)	2.17 (inactive)	0.77	-0.119	-2.2 (inactive)	0.545 (inactive)	0.739 (inactive)
COCCCNC(=O)[C@@]1(Cc2ccccc2I)c2ccccc2C(=O)N(Cc2ccccc2C(F)(F)F)[C@H]1c1ccc(CO)cc1	0.739 (inactive)	0.854	-0.821	-4.3 (inactive)	0.0894 (inactive)	-0.0472 (inactive)
